In PubChem BioAssay (EPA / NIEHS):
Records with an inconclusive call do not appear. The source made the active and inactive calls. The calls were made as follows: active = hit-call score of the fitted dose curve at least 0.9, where 1 is the maximum; inconclusive = response in the unintended direction; inactive = score below 0.9.

How the values were obtained:
[1] = biological target: bovine Estrogen Receptor (ER), ESR1 (gene 407238) (UniProt P49884); assay: NVS_NR_bER: NovaScreen (NVS) Nuclear Receptor Binding Assay for bovine Estrogen Receptor (ER) (AID 2283345);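 also: actives lower the bound radioligand count which means they displace the ER ligand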
Outline: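 Scintillation counting of displaced radioligand gave the readout; bovine uterine membrane extract supplied the receptor. Measured 18 h post-dose, normalized to DMSO baseline. Single 25 uM duplicate screen preceded concentration-response follow-up.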

[2] = biological target: Estrogen receptor (Homo sapiens) (UniProt P03372); assay: OT_ER_ERaERa_1440: Odyssey Thera (OT) 24-hour HEK293T Protein-Complementation Assay for Estrogen Receptor-alpha/-alpha Homodimer (AID 2283349);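 also: hits raise fluorescence above DMSO for agonists and antagonists alike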
Outline: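 HEK293T cells stably expressing the human ER alpha ligand-binding domain (aa 310-547) as a homodimer PCA were dosed for 24 hours. Fluorescence intensity was read by laser scanning cytometry, and gain of signal was fitted relative to DMSO vehicle.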

[3] = biological target: Bile acid receptor (Homo sapiens) (UniProt Q96RI1); assay: NVS_NR_hFXR_Antagonist: NovaScreen (NVS) Nuclear Receptor Binding Assay for human Farnesoid X Receptor Antagonism (FXR) (AID 2283350)
Outline: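 Cell-free TR-FRET ligand-binding read-out on human FXR (NR1H4) in antagonist mode, measured 1 h after dosing. Primary screen in duplicate at 25 uM, actives retested in concentration series; signal loss scored versus DMSO.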

[4] = biological target: Estrogen receptor (Homo sapiens) (UniProt P03372); assay: OT_ER_ERaERa_0480: Odyssey Thera (OT) 8-hour HEK293T Protein-Complementation Assay for Estrogen Receptor-alpha/-alpha Homodimer (AID 2283351);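 also: rise in fluorescence from reassembled reporter fragments on ERα LBD homodimer in nucleus or whole cell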
Outline: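 The readout is complementation of fragments fused to the human ER alpha ligand-binding domain (aa 310-547), stably expressed in HEK293T cells. After 8 h of exposure, the increase in nuclear/cytoplasmic fluorescence was measured by laser scanning cytometry and fitted relative to DMSO.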

[5] = biological target: Estrogen receptor (Homo sapiens) (UniProt P03372); assay: NVS_NR_hER: NovaScreen (NVS) Nuclear Receptor Binding Assay for human Estrogen Receptor (ER) (AID 2283348)
Outline: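 Radioligand competitive displacement binding to estrogen receptor from MCF7 extract, cell-free; 18 h after dosing, scintillation read-out. Primary screen in duplicate at 25 uM; actives followed up in concentration series; loss of signal vs DMSO.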

[6] = biological target: Estrogen receptor (Homo sapiens) + Estrogen receptor beta (Homo sapiens) (UniProt P03372+Q92731); assay: OT_ER_ERaERb_0480: Odyssey Thera (OT) 8-hour HEK293T Protein-Complementation Assay for Estrogen Receptor-alpha/-beta Heterodimer (AID 2283352)
Outline: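 HEK293T protein-fragment complementation assay of ER-alpha/ER-beta LBD heterodimerisation, read 8 h after dosing. Mean nuclear/cytoplasmic fluorescence intensity measured by laser scanning cytometry; gain of signal fitted relative to DMSO.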

[7] = biological target: Androgen Receptor/SRC-1 Co-activator, AR (gene 367) (UniProt P10275); assay: OT_AR_ARSRC1_0960: Odyssey Thera (OT) 16-hour HEK293T Protein-Complementation Assay for Androgen Receptor/SRC-1 Co-activator (AID 2283353);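 also: actives raise the signal above DMSO so potency reflects increased AR and SRC-1 complex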
Outline: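 HEK293T cells stably expressing AR and SRC-1 fused to Venus YFP fragments, imaged 16 h after dosing. Nuclear/cytoplasmic fluorescence ratio at 488 nm from at least 400 cells per image; gain of signal relative to DMSO.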

[8] = biological target: human Constitutive Androstane Receptor (CAR), NR1I3 (gene 9970) (UniProt Q14994); assay: NVS_NR_hCAR_Antagonist: NovaScreen (NVS) Nuclear Receptor Binding Assay for human Constitutive Androstane Receptor Antagonism (CAR) (AID 2283344)
Outline: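 Cell-free TR-FRET binding read 1 h after dosing, antagonist mode; loss of signal versus DMSO baseline. Primary screen in duplicate at a single 25 uM; actives retested in concentration series.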

NCBI gene 100848466 = assay: NVS_NR_bPR: NovaScreen (NVS) Nuclear Receptor Binding Assay for bovine Progextron Receptor (PR) (AID 2283343);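 as to AC50: actives lower bound radioligand signal below DMSO meaning displacement of the label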
Experimental: NVS_NR_bPR is a biochemical, single-readout assay that uses extracted gene-proteins from Bovine uterine membranes in a tissue-based cell-free assay. Measurements were taken 18 hours after chemical dosing in a 96-well plate.NVS_NR_bPR is one of one assay component(s) measured or calculated from the NVS_NR_bPR assay. It is designed to make measurements of radioligand binding, a form of binding reporter, as detected with scintillation counting signals by Lysate-based radiodetection technology.Data from the assay component NVS_NR_bPR was analyzed into 1 assay endpoint. This assay endpoint, NVS_NR_bPR, was analyzed in the positive analysis fitting direction relative to DMSO as the negative control and baseline of activity. Using a type of binding reporter, loss-of-signal activity can be used to understand changes in the binding as they relate to the gene PGR. Furthermore, this assay endpoint can be referred to as a primary readout, because the performed assay has only produced 1 assay endpoint. To generalize the intended target to other relatable targets, this assay endpoint is annotated to the nuclear receptor intended target family, where the subfamily is steroidal.
Binding assays used specific radioligands (tritiated, iodinated) with non-radioactive competitive displacement ligands in agonist or antagonist protocols (as indicated) and various reference compounds and inhibitors to titrate specific binding to receptors and transporters. Most enzyme assays (CYPs, kinases, phosphatases, proteases, HDACs) used recombinant protein and specific substrates (fluorescence mostly, some colorimetric and radioactive) and inhibitors, followed by a biochemical separation of substrate and product. All assays for the biochemical HTS were initially run in duplicate at a single concentration (10 uM for CYP450 assays and 25 uM for all others). […] Each assay was run with positive and negative controls, and concurrent controls on every plate. […]

[9] = biological target: chimpanzee Androgen Receptor (AR), AR (gene 747460) (UniProt O97775); assay: NVS_NR_cAR: NovaScreen (NVS) Nuclear Receptor Binding Assay for chimpanzee Androgen Receptor (AR) (AID 2283346);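 also: radioligand displacement from AR measured by scintillation counting in a cell-free assay; a loss of bound radioligand signal versus DMSO counts as binding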
Outline: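 Radioligand binding to chimpanzee AR expressed in Sf9/Sf21 cells, cell-free, measured 72 h after dosing by lysate-based scintillation counting. Loss of signal vs DMSO; initial duplicate screen at 25 uM, actives retested in concentration series.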

Measured: AC50

Sequence of bovine Estrogen Receptor (ER), ESR1 (gene 407238) (P49884 whole entry, looked up): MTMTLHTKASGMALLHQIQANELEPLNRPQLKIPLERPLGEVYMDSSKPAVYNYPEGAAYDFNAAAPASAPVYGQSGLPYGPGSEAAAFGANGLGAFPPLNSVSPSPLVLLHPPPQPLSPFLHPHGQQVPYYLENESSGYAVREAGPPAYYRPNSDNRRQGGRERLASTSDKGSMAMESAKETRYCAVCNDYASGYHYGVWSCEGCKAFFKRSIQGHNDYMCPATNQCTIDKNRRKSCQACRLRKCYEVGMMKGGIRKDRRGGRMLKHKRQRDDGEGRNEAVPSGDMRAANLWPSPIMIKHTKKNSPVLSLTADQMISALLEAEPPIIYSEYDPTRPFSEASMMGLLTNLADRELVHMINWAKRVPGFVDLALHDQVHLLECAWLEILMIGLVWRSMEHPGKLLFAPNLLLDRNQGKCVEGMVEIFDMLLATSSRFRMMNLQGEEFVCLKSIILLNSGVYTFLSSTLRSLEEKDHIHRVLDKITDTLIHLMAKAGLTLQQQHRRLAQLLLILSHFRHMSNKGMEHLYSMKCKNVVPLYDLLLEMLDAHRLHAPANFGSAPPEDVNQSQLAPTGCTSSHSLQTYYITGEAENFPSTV
Sequence of Androgen Receptor/SRC-1 Co-activator, AR (gene 367) (P10275 whole entry, looked up, the tested form may be a part): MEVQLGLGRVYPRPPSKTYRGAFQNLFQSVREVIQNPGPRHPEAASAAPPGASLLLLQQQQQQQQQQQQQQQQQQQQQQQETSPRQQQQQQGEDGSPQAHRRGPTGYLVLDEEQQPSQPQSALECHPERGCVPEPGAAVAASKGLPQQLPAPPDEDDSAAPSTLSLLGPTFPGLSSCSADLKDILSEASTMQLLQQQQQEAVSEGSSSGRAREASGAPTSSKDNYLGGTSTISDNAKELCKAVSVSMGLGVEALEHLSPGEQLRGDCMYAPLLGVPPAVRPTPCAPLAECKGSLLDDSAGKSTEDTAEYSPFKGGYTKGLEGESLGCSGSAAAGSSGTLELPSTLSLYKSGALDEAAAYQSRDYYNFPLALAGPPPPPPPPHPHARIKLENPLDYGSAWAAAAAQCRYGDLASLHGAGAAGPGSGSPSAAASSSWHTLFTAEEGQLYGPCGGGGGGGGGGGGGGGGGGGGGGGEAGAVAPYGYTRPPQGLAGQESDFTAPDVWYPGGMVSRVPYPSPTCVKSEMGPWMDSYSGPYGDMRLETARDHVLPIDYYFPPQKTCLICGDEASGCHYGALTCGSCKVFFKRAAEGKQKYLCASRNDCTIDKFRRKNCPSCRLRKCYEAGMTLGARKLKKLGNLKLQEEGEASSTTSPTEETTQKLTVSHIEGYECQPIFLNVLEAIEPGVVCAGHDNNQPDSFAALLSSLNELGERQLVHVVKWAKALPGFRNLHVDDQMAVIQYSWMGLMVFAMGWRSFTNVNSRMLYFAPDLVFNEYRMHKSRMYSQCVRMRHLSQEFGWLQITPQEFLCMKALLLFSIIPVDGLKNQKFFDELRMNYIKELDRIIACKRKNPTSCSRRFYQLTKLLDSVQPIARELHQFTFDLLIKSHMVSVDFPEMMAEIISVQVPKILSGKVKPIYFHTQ
Sequence of Estrogen receptor (Homo sapiens) (P03372 whole entry, looked up, the tested form may be a part): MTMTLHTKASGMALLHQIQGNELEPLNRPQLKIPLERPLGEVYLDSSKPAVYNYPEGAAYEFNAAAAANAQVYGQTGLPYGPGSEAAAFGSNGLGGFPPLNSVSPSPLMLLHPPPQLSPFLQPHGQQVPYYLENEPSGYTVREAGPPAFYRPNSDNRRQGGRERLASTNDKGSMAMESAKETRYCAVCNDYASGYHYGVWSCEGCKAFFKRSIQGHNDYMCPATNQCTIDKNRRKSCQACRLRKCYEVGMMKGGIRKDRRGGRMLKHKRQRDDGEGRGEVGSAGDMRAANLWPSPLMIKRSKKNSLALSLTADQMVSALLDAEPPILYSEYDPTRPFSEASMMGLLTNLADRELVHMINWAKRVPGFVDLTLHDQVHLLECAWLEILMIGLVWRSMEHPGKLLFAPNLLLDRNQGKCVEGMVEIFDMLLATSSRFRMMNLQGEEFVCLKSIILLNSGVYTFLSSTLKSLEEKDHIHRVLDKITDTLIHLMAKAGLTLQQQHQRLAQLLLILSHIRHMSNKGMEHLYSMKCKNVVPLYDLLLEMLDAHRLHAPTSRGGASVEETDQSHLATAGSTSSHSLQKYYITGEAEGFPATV
Sequence of Estrogen receptor (Homo sapiens) + Estrogen receptor beta (Homo sapiens) (P03372 whole entry, looked up, the tested form may be a part): as above
Sequence of Estrogen receptor (Homo sapiens) + Estrogen receptor beta (Homo sapiens) (Q92731 whole entry, looked up, the tested form may be a part): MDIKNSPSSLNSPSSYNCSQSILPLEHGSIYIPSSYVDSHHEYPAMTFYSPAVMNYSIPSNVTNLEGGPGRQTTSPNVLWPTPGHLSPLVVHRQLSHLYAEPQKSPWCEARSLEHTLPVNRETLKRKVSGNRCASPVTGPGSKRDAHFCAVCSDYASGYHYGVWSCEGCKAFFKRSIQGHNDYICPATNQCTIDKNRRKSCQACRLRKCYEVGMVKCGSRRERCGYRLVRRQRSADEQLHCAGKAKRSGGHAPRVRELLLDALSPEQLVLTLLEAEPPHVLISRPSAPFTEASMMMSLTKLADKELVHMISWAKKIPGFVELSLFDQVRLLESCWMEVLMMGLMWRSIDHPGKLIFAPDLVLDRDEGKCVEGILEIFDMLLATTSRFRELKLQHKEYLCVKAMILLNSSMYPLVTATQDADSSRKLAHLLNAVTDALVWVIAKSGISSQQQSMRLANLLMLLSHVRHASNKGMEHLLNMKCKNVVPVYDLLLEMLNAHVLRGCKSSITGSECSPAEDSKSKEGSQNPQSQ
Sequence of Bile acid receptor (Homo sapiens) (Q96RI1 whole entry, looked up): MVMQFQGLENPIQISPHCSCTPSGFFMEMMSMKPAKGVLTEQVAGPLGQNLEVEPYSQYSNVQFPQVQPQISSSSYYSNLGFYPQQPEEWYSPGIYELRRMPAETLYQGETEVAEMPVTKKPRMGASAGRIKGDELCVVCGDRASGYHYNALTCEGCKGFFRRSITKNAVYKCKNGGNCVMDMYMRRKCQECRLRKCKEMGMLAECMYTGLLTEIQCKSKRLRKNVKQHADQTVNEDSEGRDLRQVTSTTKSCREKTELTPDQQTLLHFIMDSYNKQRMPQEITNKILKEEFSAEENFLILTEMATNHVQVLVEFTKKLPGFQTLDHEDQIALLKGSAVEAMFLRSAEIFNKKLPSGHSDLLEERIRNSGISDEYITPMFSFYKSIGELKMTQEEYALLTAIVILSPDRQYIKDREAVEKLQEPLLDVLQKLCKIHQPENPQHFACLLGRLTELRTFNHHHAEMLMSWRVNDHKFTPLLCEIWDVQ
Sequence of chimpanzee Androgen Receptor (AR), AR (gene 747460) (O97775 whole entry, looked up): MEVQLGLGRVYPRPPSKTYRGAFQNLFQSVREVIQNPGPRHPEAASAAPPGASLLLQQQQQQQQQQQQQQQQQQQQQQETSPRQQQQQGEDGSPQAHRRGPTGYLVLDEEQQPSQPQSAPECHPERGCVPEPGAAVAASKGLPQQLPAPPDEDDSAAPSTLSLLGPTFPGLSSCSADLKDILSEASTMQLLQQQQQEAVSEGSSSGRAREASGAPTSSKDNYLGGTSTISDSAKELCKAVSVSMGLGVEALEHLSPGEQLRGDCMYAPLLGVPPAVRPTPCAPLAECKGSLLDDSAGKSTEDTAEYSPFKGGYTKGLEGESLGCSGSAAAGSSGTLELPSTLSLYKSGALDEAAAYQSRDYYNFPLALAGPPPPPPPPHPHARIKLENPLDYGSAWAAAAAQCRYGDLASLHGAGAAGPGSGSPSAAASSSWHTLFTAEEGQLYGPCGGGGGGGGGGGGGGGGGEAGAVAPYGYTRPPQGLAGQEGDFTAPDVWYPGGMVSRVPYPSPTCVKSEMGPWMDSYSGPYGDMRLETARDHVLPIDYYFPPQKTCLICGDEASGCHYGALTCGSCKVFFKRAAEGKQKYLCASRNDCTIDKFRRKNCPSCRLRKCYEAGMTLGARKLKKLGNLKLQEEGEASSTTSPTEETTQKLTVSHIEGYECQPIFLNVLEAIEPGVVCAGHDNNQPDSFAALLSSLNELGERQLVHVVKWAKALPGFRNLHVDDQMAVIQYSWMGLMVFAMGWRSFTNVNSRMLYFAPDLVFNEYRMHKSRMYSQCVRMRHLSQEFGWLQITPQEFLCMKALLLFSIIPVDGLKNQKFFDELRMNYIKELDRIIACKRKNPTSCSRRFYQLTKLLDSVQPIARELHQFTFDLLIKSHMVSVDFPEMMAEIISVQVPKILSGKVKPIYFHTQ
Sequence of human Constitutive Androstane Receptor (CAR), NR1I3 (gene 9970) (Q14994 whole entry, looked up): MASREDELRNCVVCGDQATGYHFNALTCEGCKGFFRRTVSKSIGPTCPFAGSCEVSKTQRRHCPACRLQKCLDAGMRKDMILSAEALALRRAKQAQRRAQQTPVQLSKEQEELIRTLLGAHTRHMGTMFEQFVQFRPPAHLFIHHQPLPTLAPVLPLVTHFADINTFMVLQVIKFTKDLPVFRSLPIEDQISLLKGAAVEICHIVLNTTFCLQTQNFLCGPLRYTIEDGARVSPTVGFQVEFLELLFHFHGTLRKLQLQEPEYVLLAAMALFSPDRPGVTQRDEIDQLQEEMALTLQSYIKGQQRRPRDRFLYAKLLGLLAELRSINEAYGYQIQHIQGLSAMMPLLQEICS

Cc1ccc(Cl)cc1
inactive: [1] | [2] | [3] | [4]

COC(=O)c1ccc(O)cc1
active: [6] 50 µM
inactive: [1] | [5] | [2] | [4]

CN[C@H]1CC[C@@H](c2ccc(Cl)c(Cl)c2)c2ccc(S(N)(=O)=O)cc21
inactive: [1] | [2] | [4]
active: [7] 17.4 µM

COc1ccc2c(c1)c(CC(=O)O)c(C)n2C(=O)c1ccc(Cl)cc1
inactive: [1] | [5] | [2] | [7]

CCc1c(C(=O)NN2CCCCC2)nn(-c2ccc(Cl)cc2Cl)c1-c1ccc(Br)cc1
inactive: [8] | [1] | [2] | [4] | [6]

O=C(OCCCCCOC(=O)c1ccccc1)c1ccccc1
inactive: [8] | [2] | [4]

CCCc1cc(=O)[nH]c(=S)[nH]1
inactive: [2] | [4]
active: [1] 25 µM | [5] 11.2 µM

CCCCCCCCCCCCCCCCCC(=O)O
active: [5] 17.2 µM
inactive: [1] | [2] | [4]

O=[N+]([O-])C(CO)(CO)CO
inactive: NCBI gene 100848466 | [2] | [4]

CC(C)c1ccc(C(=O)N=C(N)N)cc1S(C)(=O)=O
inactive: [1] | [2] | [6]

Cc1cccc(Nc2cc(Cl)nc(SCC(=O)O)n2)c1C
inactive: [1] | [5] | [2] | [4] | [7]

Nc1ccccc1N
inactive: [1] | [2] | [4]

CCCCc1ccc2c(n1)[C@@H](c1ccc(OC)cc1C[C@H](C)C(=O)O)[C@H](C(=O)O)[C@H]2c1ccc2c(c1)OCO2
inactive: [8] | [2] | [4] | [6]

CCCCCCC(=O)OCC
inactive: [1] | [5] | [2] | [4] | [6]

COc1cc(-c2nc(NC(=O)c3cc4cc(C)cc(C)c4n3CC(=O)O)sc2CCC2CCCCC2)c(OC)cc1Cl
inactive: [1] | [2] | [3] | [4] | [6]
active: [8] 3.54 µM | [7] 10.5 µM

COc1ccc(S(=O)(=O)N2C(=O)[C@@](c3ccccc3OC)(N3C[C@H](O)C[C@H]3C(=O)N(C)C)c3cc(Cl)ccc32)c(OC)c1
active: [9] 13.8 µM | [7] 40.4 µM
inactive: [1] | [5] | [2] | [4]

CCOc1ccc2c(c1)C(C)=CC(C)(C)N2
active: NCBI gene 100848466 25 µM | [5] 39.2 µM
inactive: [2] | [4] | [7]

Nc1ccc2c(c1)C(=O)c1ccccc1C2=O
active: [9] 19.8 µM
inactive: [5] | [2]

CCCCCCCC=O
inactive: [1] | [2] | [4] | [6]

CN1CCN(Cc2cc(-c3ccc4[nH]c(=O)oc4c3)co2)[C@@H](c2ccc(F)cc2)C1
inactive: [1]

CCCCCCCCCCC
inactive: [8] | [2] | [4] | [6] | [7]

CCCCCCCCCCCC(=O)OC
inactive: [8] | [2] | [3] | [4] | [6]

Cc1nc(-c2ccc3c(c2)CCN(CCC2CCC(NC(=O)/C=C/c4ccc(F)cc4)CC2)CC3)no1 (centres undefined)
inactive: [8] | [1] | [9] | [5] | [2] | [3] | [4] | [6] | [7]

O=C(O)Cc1ccccc1Nc1c(Cl)cccc1Cl
inactive: [1] | [5] | [2] | [6]

Oc1ccc2ccccc2c1N=Nc1ccccc1
inactive: [1] | [2] | [4]

CCCCC(CC)COC(=O)CC(C(=O)OCC(CC)CCCC)S(=O)(=O)O (centres undefined)
active: NCBI gene 100848466 10.9 µM | [9] 17.7 µM
inactive: [1] | [5] | [2]

Cc1ccc(C(C)C)c(O)c1
inactive: [8] | [2] | [4] | [6]

COc1cc(C=O)ccc1O
active: [5] 38.6 µM
inactive: [1] | [2] | [3] | [4] | [6] | [7]

CNCc1cc(F)ccc1Oc1ccc(Cl)c(Cl)c1
active: [9] 16.6 µM
inactive: [1] | [2] | [4]

CC(=O)OC/C=C(\C)CCC=C(C)C
inactive: [2] | [4]

c1cc(-c2ccncc2)ccn1
inactive: [2] | [4]

CC=Cc1ccc(O)c(OC)c1
active: [2] 73.5 µM | [4] 57.6 µM
inactive: [5]

CCOC(=O)CCC(=O)OCC
inactive: [5] | [2] | [4] | [6]

CCCCCCCCCCCCCCCC
inactive: [2] | [4]

C=CCOC(=O)c1ccccc1C(=O)OCC=C
active: [9] 14.5 µM | [5] 41.4 µM | [4] 63.1 µM
inactive: [2]

Cc1cc(NC(=O)C(=O)O)cc(C)c1Oc1ccc(O)c2c1CCC2
inactive: [9] | [2] | [4] | [7]
